“And” between values parts separate entries of the source, which are not always exact repeats. Identical values can stand only once. Hit rate of the full screen: of about 52,000 compounds, about 1,700 (3.3%) were called active. Rule as the data show it: active = survival mostly below about 52% (no sharp cut-off); inactive = mostly above about 56%. This excerpt belongs to a sample that is enriched for actives. The source holds several records for some structures; these can differ, active in one and inactive in another.

This experiment concerns Wild type. Nature of the experiment: growth inhibition of S. aureus wild type versus tarO mutant, primary screen, teichoic acid synthesis inhibitors, RN4220, OD600 (AID 463173). To be noted: S. aureus RN4220 wild type/DeltatarO growth, OD600, 18 h, stronger effect = lower value, screened at 18.75 µg/mL (by protocol).
As to `O=C(NC1CCCC1)c1ccc(CSc2nc3cccnc3n2Cc2ccc(F)cc2)cc1`, the survival is 45% (inactive). To `O=C(Nc1ccc(C(=O)N2CCN(c3ccc(F)cc3)CC2)cc1)c1nsc2ccccc12` belongs 55% (inactive); to `O=C(CSc1nnc(-c2ccc(Br)cc2)n1-c1ccccc1)c1ccccc1`, 97% (inactive); to `N#C/C(=C/c1ccc(Cl)cc1)c1nc(-c2ccc(Br)cc2)cs1`, 83% (inactive). To `COc1ccc(-c2nc(CSCC(=O)N3CCN(c4cc(Cl)ccc4C)CC3)c(C)o2)cc1` belongs -1% (active); to `CCOC(=O)Cc1ccc(NC(=O)N(C(C)C)C2CCN(C(C)=O)CC2)cc1`, 85% (inactive). The same measure for `Cc1ccc(C)c(N2CCN(C(c3ccc(F)cc3)c3nnc(-c4ccccc4)o3)CC2)c1` (centres undefined): 14% (active); for `Cc1nn(C(=O)c2ccc(Br)cc2)c(C)c1Sc1ccccc1`: -4% (active); for `Cc1cccc(CNC(=O)Cn2ccc3cc(S(=O)(=O)N4CCCCCC4)ccc32)c1`: -6% (active). For the compound `CC(NC(=O)c1cccc(NC(=O)c2nsc3ccccc23)c1)c1ccccc1` (centres undefined), the survival is 111% (inactive). To `CCCc1nc(C(C#N)c2ccc(F)cc2)c2nnn(Cc3ccccc3)c2n1` (centres undefined) belongs 109% (inactive); to `CC(C)C(=O)Nc1cccc(-c2nc3ccccc3o2)c1`, 103% (inactive). As for `O=C(NCCN1CCOCC1)N1CCNC1=O`, the survival is 110% (inactive). `Cc1ccc(NC(=O)CN2C(=O)C3(SCC(=O)N3c3ccc(F)c(F)c3)c3ccccc32)c(C)c1` (centres undefined): the survival is 69% (inactive). `CCc1nn2c(=O)cc(COC(=O)c3cccc(NC(=O)CCc4ccccc4)c3)nc2s1`: the survival is 72% (inactive). On to `Cc1nn(C(=O)COc2ccc(Cl)cc2)c(C)c1Sc1ccccc1`, for which the survival was 88% (inactive). Turning to `COc1ccc(NC(=O)c2oc3ccc(S(=O)(=O)N4CCCCC4)cc3c2C)cc1Cl`, the survival is 73% (inactive). The same measure for `COc1cccc(NC(=O)CCc2nc3c(C)nn(-c4ccc(C)cc4)c3n(C)c2=O)c1`: 72% (inactive); for `Cc1ccccc1NC(=O)Cn1cc(S(=O)(=O)c2ccccc2)c(=O)c2ccccc21`: 105% (inactive).

For `CC(C)OCCCNC(=O)Cn1ccc2cc(S(=O)(=O)N3CCCCCC3)ccc21`, the survival was 124% (inactive). For the compound `Cc1ccc(S(=O)(=O)c2nc(-c3ccccc3)oc2N2CCCCCC2)cc1`, the survival was 6% (active).

For the compound `COc1ccc(CNC(=O)c2cc(-c3ccc(C)c(C)c3)n[nH]2)cc1`, the survival is 67% (inactive).

Consider `CCn1c2ccccc2c2cc(CN3CCN(Cc4cccc(Cl)c4)CC3)ccc21`, for which the survival is 0% (active).

As to `Cc1ccc(OCc2nnc(-c3ccccc3)o2)cc1`, the survival is 77% (inactive). The same measure for `CCOC(=O)CNc1cccc(Cl)c1`: 112% (inactive); for `Cc1cccc(NC(=O)C(=O)NCCc2csc(-c3ccc(F)cc3)n2)c1C`: 75% (inactive); for `COc1ccc(-c2cc(C(F)(F)F)nc(S(C)(=O)=O)n2)cc1`: 98% (inactive). To `O=C(Cn1cnc2nc3c(cc2c1=O)CCCC3)N1CCN(c2ccccc2)CC1` belongs 69% (inactive); to `Cc1ccc(CNC(=O)c2ccc3c(O)c(S(=O)(=O)c4ccccc4)c(=O)[nH]c3c2)cc1`, 83% (inactive); to `O=C(CSc1nnc(NC(=O)Nc2ccccc2)s1)Nc1cccc(F)c1`, 75% (inactive).

`COc1cc(NC(=O)c2cc3c(=O)n(Cc4cccs4)ccc3nc2C)cc(OC)c1OC`: the survival was -2% (active). The same measure for `Cc1ccc(C)c(NC(=O)CCn2nc(C)c3c(C)n(-c4ccccc4)nc3c2=O)c1`: 10% (active); for `CCOc1ccc(Nc2cc(C(=O)NCc3ccccc3Cl)c3ccccc3n2)cc1`: 92% (inactive); for `COc1ccc(CC(=O)NCCc2csc(-c3cccc(C)c3)n2)cc1`: 74% (inactive). The same measure for `CCn1c2ccccc2c2cc(NC(=O)COC)ccc21`: 108% (inactive); for `COc1ccc(Nc2nc(-c3ccc(C)cc3)nc3ccccc23)c(OC)c1`: 70% (inactive). The same measure for `COc1ccc(OCCn2c(NC(=O)c3ccc(OC)cc3)nc3ccccc32)cc1`: -13% (active); for `CCSc1nnc2n(-c3cccc(C)c3)c(=O)c3c4c(sc3n12)CCCC4`: 81% (inactive); for `C=CCn1c(=O)[nH]c(=O)n(CC=C)c1=O`: 111% (inactive). Consider `CCOc1cc(C2CC(=O)Nc3cc4c(cc32)OCCO4)ccc1O` (centres undefined), for which the survival was 78% (inactive). With `Cc1ccccc1CN1C(=O)C(O)(c2c[nH]c3ccccc23)c2cc(Cl)ccc21` (centres undefined), the survival was -11% (active). The same measure for `Cc1c(Cl)cccc1NC(=O)Cn1c(=O)n(Cc2nc(-c3ccccc3)no2)c(=O)c2cc3c(cc21)OCO3`: 135% (inactive). The same measure for `Cc1cc2n(n1)C(c1cc(C(C)(C)C)c(O)cc1O)Nc1ccccc1-2` (centres undefined): 115% (inactive); for `CCc1ccc(CNc2ccc3c(c2)ncn3C(C)(C)C)cc1`: -16% (active); for `CN(c1ncnc2onc(-c3cccc(Cl)c3)c12)C1CCCCC1`: -1% (active). Consider `COc1ccc(OC)c(-c2cc(C(=O)Nc3cccc(Cl)c3C)no2)c1`, for which the survival was 26% (inactive). Turning to `Cn1c(=O)c2c(nc3n(-c4ccc(O)cc4)c(-c4ccc(Br)cc4)cn23)n(C)c1=O`, the survival was 142% (inactive). The same measure for `Cc1cc(C)n(-c2nc3ccccc3nc2Nc2ccc(N(C)C)cc2)n1`: 2% (active); for `CN1C(=O)C(CC(=O)NCC2CCCCC2)SC1=Nc1ccccc1` (centres undefined): 99% (inactive); for `COc1ccc(NC(=O)c2cc(C(C)=O)n3ccccc23)cc1Cl`: 87% (inactive). `CC(=O)c1ccc(Nc2nc3ccccc3nc2-n2nc(C)cc2C)cc1`: the survival is 54% (inactive). The same measure for `Cc1ccc(S(=O)(=O)c2c(O)cc(C)c(NS(=O)(=O)c3ccc(Br)cc3)c2C)cc1`: -1% (active); for `Cc1ccc(CNc2cc(C)nc3nc(-c4ccc(C)cc4)nn23)cc1`: 66% (inactive). As to `O=C(NCCc1ccc(Cl)cc1)c1ccc2c(c1)N(Cc1ccc(Cl)cc1)C(=O)CS2`, the survival is 98% (inactive). To `CCc1ccc(NC(=O)CN(c2cc(C)cc(C)c2)S(=O)(=O)c2c(C)[nH]c(=O)[nH]c2=O)cc1` belongs 68% (inactive); to `CCc1ccc(NC(=O)CN2C(=O)C3(SCC(=O)N3c3ccc(F)c(F)c3)c3ccccc32)cc1` (centres undefined), 125% (inactive). The same measure for `CC(=O)Nc1cccc(NC(=O)CSc2ccc(-c3sc(-c4ccccc4)nc3C)nn2)c1`: 17% (active); for `COc1ccc(OC)c(CNS(=O)(=O)c2c(C(=O)N3CCCCCC3)c(C)n(C)c2C)c1`: 135% (inactive); for `CCOC(=O)c1ccc(NC(=O)CC2Nc3ccccc3NC2=O)cc1` (centres undefined): 62% (inactive).

For the compound `CCOC(=O)C(C)Sc1nc(-c2ccccc2)ccc1C#N` (centres undefined), the survival was 107% (inactive) and 0% (active). Turning to `COc1ccc(-c2cc(C(=O)Oc3cccc(C)c3)c3cc(C)ccc3n2)cc1`, the survival was 19% (inactive). Consider `O=C(NCCS(=O)(=O)N1CCN(c2ccc(F)cc2)CC1)c1cccc(C(F)(F)F)c1`, for which the survival is 72% (inactive). The same measure for `COc1ccc(Oc2nc3c(c(=O)n(C)c(=O)n3C)n2Cc2ccccc2Cl)cc1`: 75% (inactive). For the compound `CCCCNC(=O)CSC1=Nc2ccccc2C2=NC(CCC(=O)NCc3ccccc3OC)C(=O)N12` (centres undefined), the survival is -2% (active). Regarding `c1ccc(C(c2nnnn2C2CCCC2)N2CCN(c3ccccc3)CC2)cc1` (centres undefined), the survival is 108% (inactive). The same measure for `COc1ccc(CCNc2nc(-c3ccc(C)cc3)cc(C(F)F)n2)cc1OC`: 100% (inactive); for `CCC(C(=O)Nc1cc(C)ccc1OC)n1nnc(C(=O)OC)c1C(=O)OC` (centres undefined): 89% (inactive); for `CC(C)(C)NC(=O)c1oc2ccccc2c1NC(=O)c1ccc(F)cc1`: 73% (inactive). To `CCN1CCC(N(Cc2ccc3c(c2)OCO3)C(=O)Nc2cccc(C)c2C)CC1` belongs 83% (inactive). To `CCCn1c2ccccc2c2cnn(CC(=O)N(CCCOC(C)C)Cc3ccco3)c(=O)c21` belongs 76% (inactive); to `COc1ccc(Nc2c3c(nc4ccccc24)CCC3)cc1Cl`, 72% (inactive); to `CCOc1ccc(-n2c(SCc3nc(-c4ccccc4C)no3)nnc2-c2ccccc2)cc1`, 84% (inactive).

Take `Cc1ccc(-c2nc(NC(=O)CSc3ncnc4sc5c(c34)CCC(C)C5)ns2)cc1` (centres undefined): the survival is 75% (inactive). For `CCn1c2c(c(=O)n3ncc(C(=O)Nc4ccc(C(=O)OC)cc4)c13)CN(Cc1ccc(OC)cc1)CC2`, the survival is 55% (inactive). To `CCOC(=O)N1CCc2c(sc(NCc3sccc3C)c2C(=O)Nc2cc(OC)ccc2OC)C1` belongs 65% (inactive); to `O=C(NC1CCCC1)c1c[nH]c2ccc(S(=O)(=O)Nc3cccc(C(F)(F)F)c3)cc2c1=O`, 11% (active). To `COc1ccc(N2CCN(C(=O)CCn3nc(C)c(S(=O)(=O)N4CCCC4)c3C)CC2)cc1` belongs 80% (inactive). On to `COc1ccc(CNC(=O)C(Cc2ccccc2)NS(=O)(=O)c2ccc3c(c2)CCN3C(C)=O)cc1` (centres undefined), for which the survival was 127% (inactive).

On to `CC1CCc2onc(C(=O)N3CCN(c4ccccc4)CC3)c2C1` (centres undefined), for which the survival is 121% (inactive). The same measure for `CC1(C)NC(=O)N(CC(O)CN2C(=O)NC(C)(C)C2=O)C1=O`: 117% (inactive); for `CCC(=O)N1c2ccc(S(=O)(=O)CCC(=O)Nc3ccc(Br)c(C)c3)cc2CC1C` (centres undefined): 87% (inactive). In the case of `CCCCOc1ccc(CNC(=O)c2ccc3c(c2)N(C)C(=O)C2CCCCN32)cc1` (centres undefined), the survival is 88% (inactive).

In the case of `Cc1oc(-c2ccc(Cl)cc2)nc1CN1CCCC(C(=O)NCCc2ccccc2)C1` (centres undefined), the survival is 29% (inactive). The same measure for `CCCn1c(COc2cccc(C)c2)nc2ccccc21`: 25% (active); for `CC(Sc1nc(=O)cc(N)n1CCc1ccccc1)C(=O)Nc1ccccc1C#N` (centres undefined): 75% (inactive); for `Cc1cccc(CC(=O)NC2CC(=O)N(c3cccc(F)c3)C2)c1` (centres undefined): 60% (inactive). With `CC(C)NC(=O)C1CCCN(c2ncnc3c2nc2n3CCCCC2)C1` (centres undefined), the survival was 73% (inactive).

With `Cc1ccc(Cn2ccnc2SCC(=O)Nc2nnc(C)s2)cc1`, the survival is 65% (inactive). As for `Fc1ccc([C@@H]2Nc3ccccc3[C@@H]3C=CC[C@@H]32)cc1`, the survival is 88% (inactive).

(Values after PubChem BioAssay AID463173 (ICCB-Longwood Screening Facility, Harvard Medical School, 2010).)
